Compounds with a hit are over-represented: about 4.1% of the library has one in this group of screens.
F508del corr – correctors of CFTR F508del function in bronchial epithelial cells. CFBE cells, YFP halide quenching; stimulated with forskolin plus potentiator P3; % fluorescence drop versus neutral controls. activity (quench increase), % at 7.58 µM. 0.36% of 350,000 active;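 active = mean added fluorescence quench of at least 8% versus neutral control, with both replicates also reaching 8%; inconclusive = only one of the mean or replicate conditions met; inactive = mean below 8% and not both replicates reaching 8%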;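 also: cells transiently co-express mutant CFTR-F508del with the halide-sensitive YFP; corrector assay measuring rescue of mutant channel to the surface after 24 h compound exposure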
CASP6 VEID inh – blocks human caspase-6 cleavage activity; P55212; purified caspase-6, Z-VEID-R110 cleavage fluorescence; inhibition, % at 12.5 µM; 0.53% of 350,000 active; AID 686996;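 active = mean inhibition across replicates at least about 35%, with every replicate also reaching that limit, limit read from the data; inconclusive = only one of the two criteria met; inactive = neither criterion met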
Target sequence (P55212 24-179 limits assumed): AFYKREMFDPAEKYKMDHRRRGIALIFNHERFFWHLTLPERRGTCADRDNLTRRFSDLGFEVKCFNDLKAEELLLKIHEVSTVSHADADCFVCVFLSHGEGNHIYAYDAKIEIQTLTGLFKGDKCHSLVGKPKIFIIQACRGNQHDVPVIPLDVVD
Target sequence (P55212 194-293 limits assumed): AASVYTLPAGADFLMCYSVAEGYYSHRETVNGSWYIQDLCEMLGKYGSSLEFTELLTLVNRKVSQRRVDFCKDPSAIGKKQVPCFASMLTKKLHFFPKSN
HIV Env fusion – HIV envelope-mediated fusion inhibition; HeLa-JRFL Env/CEM21 cell fusion, luciferase; 1.1% of 360,000 active; inhibition, % at 12.3 µM; AID 651610;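 active = mean replicate inhibition score of at least 50 and every replicate individually at or above 50; inconclusive = only one of the two criteria met; inactive = mean below 50 and not all replicates reaching 50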
PglD inh – blocks C. jejuni PglD acetyltransferase activity | AID 602405 | inhibition, % at 12.5 µM | purified PglD enzyme, DTNB colorimetric CoA detection | 0.098% of 360,000 active; in the data active = inhibition above about 16%, passing the limit was not always enough; inconclusive = no clear call, values can overlap the other calls
NSD2 HMT inh – inhibitors of human histone methyltransferase NSD2; O96028; NSD2 peptide methylation, AlphaScreen, 120 min; inhibition, % at 12.5 µM; 0.54% of 310,000 active; AID 743445; in the data active = inhibition above about 50%
ALR inh – human ALR oxidase inhibition via reduced H2O2 | P55789 | purified ALR, DTT oxidation, H2O2 HRP-luminol luminescence | inhibition, % (concentration not given with the values) | 3.8% of 290,000 active | AID 485317;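 active = mean replicate inhibition above about 79%, with every replicate also reaching it, limit read from the data; inconclusive = only one of the two criteria met; inactive = mean below limit and not every replicate reaching it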
Target sequence (P55789 whole entry, looked up): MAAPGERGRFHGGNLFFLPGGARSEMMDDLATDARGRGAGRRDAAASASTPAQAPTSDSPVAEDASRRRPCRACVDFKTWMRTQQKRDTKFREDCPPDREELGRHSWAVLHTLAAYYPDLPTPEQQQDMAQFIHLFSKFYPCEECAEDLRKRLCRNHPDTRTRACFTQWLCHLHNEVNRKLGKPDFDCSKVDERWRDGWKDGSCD
AlphaScreen art – AlphaScreen assay artifact in NSD2 counter-screen; AC35, µM (doses to about 10 µM); AID 1053174; 9.4% of 1,500 active; shares compounds with NSD2 HMT inh; AlphaScreen artifact counterscreen, preloaded methylated H4 peptide; call rule not given here
Numbers stand for hits; - = inactive; ? = inconclusive; . = not tested or not shown.

SMILES	F508del corr	CASP6 VEID inh	HIV Env fusion	PglD inh	NSD2 HMT inh	ALR inh	AlphaScreen art
O=c1/c(=C/c2ccccn2)sc2n1CN(c1ccccc1)CN=2	.	.	-	-	-	-	.
Cc1ccc(NC(=O)c2ccncc2)cc1S(=O)(=O)N(C)C	-	-	.	-	-	.	.
O=C(Nc1cc(S(=O)(=O)Nc2ccccc2F)ccc1Cl)c1ccc(F)cc1F	-	-	-	.	89	-	-
CCCN(C)C[C@@H]1Oc2cc(-c3cccc(F)c3)ccc2S(=O)(=O)N([C@@H](C)CO)C[C@@H]1C	-	.	-	.	.	.	.
O=C1CC(=O)Nc2cc(S(=O)(=O)Nc3ccc(Cl)c(C(F)(F)F)c3)ccc2N1	-	-	-	-	52	-	-
O=C(Nc1cccnc1)c1ccc(COc2ccccc2Cl)o1	.	.	-	-	127	-	-
O=C(Nc1cccc(C(F)(F)F)c1)c1cc(-c2ccco2)on1	-	-	-	-	92	.	-
COc1cc(Br)c(CNc2cc(C)ccc2C)cc1OC	-	-	-	-	.	.	.
C[C@@H]1CCCCO[C@@H](CN(C)Cc2ccc3c(c2)OCO3)[C@H](C)CN([C@H](C)CO)C(=O)c2cc(NS(=O)(=O)c3ccc(Cl)cc3)ccc2O1	-	-	-	-	.	.	.
COc1cc(/C=N/N2CCN(C3c4ccccc4-c4ccccc43)CC2)cc(OC)c1OC	.	-	-	.	144	-	-
COC(=O)[C@@H]1[C@@H](CO)[C@@H]2Cn3c(cccc3=O)[C@@H]2N1C(=O)C1CC1	-	-	.	-	.	.	.
COc1ccccc1Nc1cc(C)nc2c(C)cccc12	-	-	-	-	-	.	.
O=C(/C=C/c1ccco1)Nc1scc(-c2ccccc2)c1C(=O)O	-	44	-	-	103	-	-
CCOC(=O)C(CCCP(=O)(c1ccccc1)c1ccccc1)(NC(C)=O)C(=O)OCC	-	-	-	-	60	.	-
CC1=NOC(=O)/C1=C\c1ccc(-c2ccccc2Br)o1	?	-	-	.	69	.	-
CCOC(=O)c1c(NC(=S)Nc2ccccc2)sc2c1CCCCC2	.	.	.	.	.	-	.
CN(C(=O)CSc1ncccn1)C1CCS(=O)(=O)C1 (stereo unspecified)	-	-	-	-	-	.	.
COc1cc(N)c2ncccc2c1Br	-	93	.	-	152	.	-
CC(=O)N1CCc2cc(S(=O)(=O)CCC(=O)NCc3ccc(C)o3)ccc21	-	-	-	-	-	-	.
CSc1nsc(SCC(=O)Nc2cccc(NC(C)=O)c2)n1	-	-	-	-	63	99	-
Cc1onc(-c2ccccc2)c1C(=O)NNC(=S)NC(=O)c1ccc(Br)cc1	-	-	.	-	-	-	.
COC(=O)/C=C1/S/C(=N/NC(=O)c2ccc(OC)cc2)NC1=O	-	-	-	-	-	-	.
CCc1ccc(N2CN=c3s/c(=C\c4ccccc4)c(=O)n3C2)cc1	-	-	-	-	61	-	-
CC(=O)Nc1cccc(C(=O)OCc2ccccc2)c1	.	.	-	-	57	.	-
O=C(CCN1CCOCC1)NCC1COc2ccccc2O1 (stereo unspecified)	.	.	-	-	56	-	-
SMILES	F508del corr	CASP6 VEID inh	HIV Env fusion	PglD inh	NSD2 HMT inh	ALR inh	AlphaScreen art
CCOC(=O)Nc1ccc(=O)n(Cc2c(Cl)cccc2Cl)c1	.	.	-	-	85	-	-
CCN(CC)CC(C)(C)C(=O)/C=C/c1ccc(/C=C/C(=O)C(C)(C)CN(CC)CC)cc1	-	-	55	.	101	.	-
O=c1[nH]nc(Br)c(=O)n1C(c1ccccc1)c1ccccc1	-	-	-	-	51	.	-
COc1ccc(-c2ccc3c(c2)[C@@H]2[C@@H](CCN2C(=O)C2CCOCC2)[C@@H](CO)N3C)cc1	-	.	.	-	.	.	.
CC1=C2[C@@H](c3ccccc3)OB(O)C[C@@H]2[C@@H]2C(=O)N(Cc3ccccc3)C(=O)[C@@H]2C1	-	-	-	.	.	.	.
CN(C)c1nc(OCCOC(=O)COc2ccc(Cl)cc2Cl)nc(N(C)C)n1	.	.	-	-	-	-	.
CCN1CCc2nc3ccccc3c(C(=O)Nc3ccc(NC(C)=O)cc3)c2C1	-	-	-	-	59	-	-
CC(=O)C1=C(O)C(=O)N(CCc2c[nH]c3ccccc23)C1c1ccco1 (stereo unspecified)	.	.	-	-	61	-	-
C[C@@H]1CN([C@H](C)CO)C(=O)c2cc(C#CCN(C)C)cnc2O[C@@H]1CN(C)C(=O)NC1CCCCC1	.	-	-	-	.	.	.
CN1CCN(CCCNC(=O)c2ccc(CSCc3cccc(Cl)c3)o2)CC1	.	.	.	.	-	-	.
O=C(CSCC(=O)N1CCOCC1)Nc1nc(-c2ccccc2)cs1	-	-	-	.	53	-	-
CCN(Cc1ccccc1)Cc1c(C)[nH]c2c(C)c(C)ccc2c1=O	.	.	-	-	56	-	-
Cc1cc(C)nc(N2CCC(C(=O)N(C)CCc3ccccc3)CC2)n1	.	.	.	.	60	.	-
CC1=NN(c2ccc(C)cc2)C(=O)/C1=C\C=C\c1ccccc1	-	-	-	.	-	-	.
CC1CN(C(=O)c2ccc(COc3ccc(C(C)C)cc3)o2)CC(C)O1 (stereo unspecified)	-	-	-	.	-	-	.
C=CCC1CCCCC1=C(C#N)c1ccccc1 (stereo unspecified)	-	-	.	-	53	.	-
O=C(c1ccc(S(=O)(=O)NCC2CCCO2)cc1)N1CCN(c2ccccc2F)CC1 (stereo unspecified)	-	-	-	.	-	-	.
COc1ccc(S(=O)(=O)Nc2cccc3c2O[C@H](CN(C)Cc2ccc(C(=O)O)cc2)[C@H](C)CN([C@@H](C)CO)C3=O)cc1	-	.	-	.	.	.	.
O=C(N/N=C/c1ccc(OCc2ccccc2)cc1)c1ccncc1	.	-	-	-	-	.	.
COc1ccc(S(=O)(=O)N(C)C[C@H]2Oc3ccc(NS(=O)(=O)c4ccccc4)cc3CC(=O)N([C@H](C)CO)C[C@H]2C)cc1	-	-	-	-	.	.	.
CCC(=O)N1[C@H](C(=O)OC)[C@@H](CO)[C@@H]2Cn3c(ccc(/C=C/c4ccccc4)c3=O)[C@@H]21	-	-	.	-	.	.	.
O=C(c1cc(-c2ccc3c(c2)OCO3)on1)N1CCN(c2ccccc2)CC1	.	.	-	-	-	-	.
OC(COc1ccc2ccccc2c1Cl)CN1CCOCC1 (stereo unspecified)	.	.	.	-	86	-	-
CCOC(=O)c1c2c(n(Cc3ccccc3)c1C)C(=O)C(=O)c1ccccc1-2	-	-	78	.	63	.	9.3µM
O=C1c2c(O)ccc(O)c2C(=O)c2c(NCCNCCO)ccc(NCCNCCO)c21	-	-	58	-	92	100	2µM
O=C(CCCCC(=O)NCCc1ccccc1)NCCc1ccccc1	-	-	-	-	-	-	.
